Measured values published in PubChem BioAssay (NCATS).
Results filed as inconclusive are left out. Calls of active or inactive are those of the source. The call rests on the fitted dose curve; in most records, active means well fitted activation curve with a large enough effect; inconclusive means small, poorly fitted or top-dose-only effect; inactive means no such curve, though single readings can be large or run the other way.

The compounds below were run against Rap guanine nucleotide exchange factor 3 (Homo sapiens) (UniProt O95398) (assay: Confirmatory qHTS for agonist of cAMP-regulated guanine nucleotide exchange factor 3 (EPAC1) (AID 1645881; further: nearly all actives have a fitted effect of over 75% in size;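 on activation: EPAC1 catalysed release of BODIPY-GDP from Rap1B seen as fluorescence loss; 100% = effect of cAMP agonist control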)). Conditions: EPAC1 Rap1B BODIPY-GDP exchange fluorescence; series mostly up to 154 µM; activation: at the top concentration.
Chain of Rap guanine nucleotide exchange factor 3 (Homo sapiens) (O95398 whole entry, looked up): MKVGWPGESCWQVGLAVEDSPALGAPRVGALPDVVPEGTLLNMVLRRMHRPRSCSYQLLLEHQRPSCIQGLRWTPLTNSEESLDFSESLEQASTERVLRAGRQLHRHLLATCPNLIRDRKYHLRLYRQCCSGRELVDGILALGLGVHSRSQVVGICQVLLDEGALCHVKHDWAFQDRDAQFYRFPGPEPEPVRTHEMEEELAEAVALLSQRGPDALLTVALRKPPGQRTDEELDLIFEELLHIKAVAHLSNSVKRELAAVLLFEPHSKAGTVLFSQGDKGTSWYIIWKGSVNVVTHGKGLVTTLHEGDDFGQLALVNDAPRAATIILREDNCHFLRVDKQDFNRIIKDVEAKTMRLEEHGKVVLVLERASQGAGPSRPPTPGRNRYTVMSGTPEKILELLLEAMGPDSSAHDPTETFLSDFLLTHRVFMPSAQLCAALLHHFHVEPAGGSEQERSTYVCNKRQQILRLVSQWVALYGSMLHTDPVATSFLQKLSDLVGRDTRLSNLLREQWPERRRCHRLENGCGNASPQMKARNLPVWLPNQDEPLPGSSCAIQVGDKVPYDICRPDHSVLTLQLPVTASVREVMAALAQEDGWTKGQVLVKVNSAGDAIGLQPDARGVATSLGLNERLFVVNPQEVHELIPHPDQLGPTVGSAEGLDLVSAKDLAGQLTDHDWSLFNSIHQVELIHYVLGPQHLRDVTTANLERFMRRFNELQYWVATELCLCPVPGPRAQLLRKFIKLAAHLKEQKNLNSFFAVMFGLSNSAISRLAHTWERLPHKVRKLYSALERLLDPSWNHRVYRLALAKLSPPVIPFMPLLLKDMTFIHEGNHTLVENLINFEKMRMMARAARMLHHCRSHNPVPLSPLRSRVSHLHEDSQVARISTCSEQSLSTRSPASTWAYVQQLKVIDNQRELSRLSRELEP
Potency means the concentration at half of the fitted maximal effect.

activation, inactive:
CCOC(=O)c1c(NC(=O)CSc2nc3ccc(C)cc3[nH]2)sc2c1CC(C)(C)NC2(C)C 8.24%
Cc1cc(Nc2ccccc2)c2c([N+](=O)[O-])ccc(C)c2n1 24.9%
Cc1cc(C)nc(SCC(=O)c2ccc(F)c(C)c2)n1 6.53%
COC(=O)C1=CN(Cc2cccs2)C=C(C(=O)OC)C1c1cccc(O)c1 10.7%
CCCCn1nnnc1C(c1ccccc1)N1CCN(c2ccc(F)cc2)CC1 (stereo not given) 8.69%
Cc1ccc(S(=O)(=O)Nc2ccccc2C(=O)Nc2nc(-c3ccc(F)cc3)cs2)cc1 -5.74%
Cc1cc(NC(=O)COC(=O)C(C)Oc2ccc(Cl)cc2Cl)no1 (stereo not given) 9.2%
Cc1ccc(CC#N)c(-c2c(CC#N)ccc(C)c2C)c1C 1.4%
CCC(=O)NC(c1cccs1)c1cc([N+](=O)[O-])c2cccnc2c1O (stereo not given) 18%
COC(=O)c1c(-c2ccc(OC)cc2)sc2ccc(OC)cc12 11.9%
CC1=CC(C)(C)N(C(=O)c2ccc(F)cc2)c2cc3c(cc21)OCO3 18.1%
COc1ccc(OC)c(C(=O)c2ccc(Cl)cc2)c1 18.5%
Cc1ccc2oc(C(=O)N3CCCCCC3)c(C)c2c1 3.46%
CCCCN(C(=O)c1ccc2c(c1)OCO2)c1ccccc1 20.8%
CCOC(=O)C1Nc2c(F)cc(C)cc2C2c3ccccc3CC12 (stereo not given) 20.8%
O=C1/C(=C\c2cc([N+](=O)[O-])ccc2O)SC(=S)N1Cc1ccc(Cl)cc1 5.37%
O=[N+]([O-])c1ccccc1O[C@@H]1O[C@H](CO)[C@H](O)[C@H](O)[C@H]1O -2.38%
COc1ccc2c(=O)c(OC)c(-c3ccccc3)oc2c1 -0.181%
Cc1nc2sc(C(c3cccs3)N3CCN(C(=O)c4ccco4)CC3)c(O)n2n1 (stereo not given) 17.5%
COc1cc(/C=C2\C(=N)N3N=C(S(C)(=O)=O)SC3=NC2=O)cc(OC)c1OCCOc1ccccc1C -24%
Cc1oc2cc([N+](=O)[O-])c(O)c([N+](=O)[O-])c2c1C(=O)c1ccc(Br)cc1 3.18%
Cc1c(Cl)cccc1NC(=O)Nc1cccnc1 10.5%
COc1cc2c(cc1OC)C1C(=O)c3ccc4c(c3OC1CO2)C=CC(C)(C)O4 (stereo not given) 2.22%
O=C1/C(=C\c2ccc(Br)cc2)SC(=S)N1NS(=O)(=O)c1ccccc1 -5.33%
COc1ccc(NC(=O)COC(=O)c2ccc(S(=O)(=O)N(C)c3ccccc3OC)cc2)cc1OC 11.6%
N#Cc1c(C(F)(F)F)cc(-c2ccccc2)nc1SCc1nc(N)nc(N2CCOCC2)n1 14.9%
Cc1ccc(-c2noc(CSc3nnnn3C3CCCCC3)n2)cc1 14%
COc1ccc(NC(=O)c2cc(-c3ccco3)nc3ccccc23)cc1S(=O)(=O)N1CCOCC1 5.18%
CCSc1nc(C)cc(C)c1S(=O)(=O)c1ccccc1C 14.8%
COc1ccc(C(C#N)N2CCC(c3ccccc3)=N2)cc1OC (stereo not given) 13.8%
O=C(COc1ccccc1Cl)Nc1ccc(C(=O)c2ccc(C(=O)O)cc2)cc1 -5.88%
COc1ccc(-c2csc(NC(=O)c3ccccc3NS(=O)(=O)c3ccc(F)c(F)c3)n2)cc1 -7.44%
CC1(C)C(OC(=O)CCC(=O)O)CC[C@]2(C)C1CC[C@@]1(C)C2C(=O)C=C2[C@@H]3C[C@@](C)(C(=O)O)CC[C@]3(C)CCC21C (stereo not given in full) -1.38%
COC(=O)[C@@]1(C)CCC[C@@]2(C)c3ccc(O)c(C(C)C)c3CCC21 (stereo not given in full) 6.28%
O=C(Nc1sc2c(c1C(=O)O)CCC2)c1ccccc1F 1.31%
O=C(O)c1ccc(/C=N/Nc2cccc(C(F)(F)F)c2)cc1 1.04%
NC1=C(Cl)C(=O)c2ccc(S(N)(=O)=O)cc2C1=O 4.48%

Potency, active:
CCn1c(O)c(/C=N/NC(=O)c2ccncc2)c(=O)n(CC)c1=S 35.5 µM
Cc1ccc2oc(=O)c(/C=C(\O)c3ccco3)nc2c1 89.1 µM
CCN(CC)c1ccc2cc(-c3nnc(-c4cccc(Cl)c4)o3)c(=O)oc2c1 44.7 µM

These compounds were tested against Rap guanine nucleotide exchange factor 4 (Homo sapiens) (UniProt Q8WZA2) (assay: Confirmatory qHTS for agonist of cAMP-regulated guanine nucleotide exchange factor 4 (EPAC2) (AID 1645884;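 further: nucleotide exchange releases bodipy-GDP from Rap1 and this lowers its fluorescence; nearly all actives have a fitted effect of over 65% in size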; on activation: on the % scale 0 is the no-effect control and ±100 the full control effect)). Conditions: EPAC2 GEF activity, Rap1B-BODIPY-GDP fluorescence; series mostly up to 154 µM; activation: at the top concentration.
Chain of Rap guanine nucleotide exchange factor 4 (Homo sapiens) (Q8WZA2 whole entry, looked up): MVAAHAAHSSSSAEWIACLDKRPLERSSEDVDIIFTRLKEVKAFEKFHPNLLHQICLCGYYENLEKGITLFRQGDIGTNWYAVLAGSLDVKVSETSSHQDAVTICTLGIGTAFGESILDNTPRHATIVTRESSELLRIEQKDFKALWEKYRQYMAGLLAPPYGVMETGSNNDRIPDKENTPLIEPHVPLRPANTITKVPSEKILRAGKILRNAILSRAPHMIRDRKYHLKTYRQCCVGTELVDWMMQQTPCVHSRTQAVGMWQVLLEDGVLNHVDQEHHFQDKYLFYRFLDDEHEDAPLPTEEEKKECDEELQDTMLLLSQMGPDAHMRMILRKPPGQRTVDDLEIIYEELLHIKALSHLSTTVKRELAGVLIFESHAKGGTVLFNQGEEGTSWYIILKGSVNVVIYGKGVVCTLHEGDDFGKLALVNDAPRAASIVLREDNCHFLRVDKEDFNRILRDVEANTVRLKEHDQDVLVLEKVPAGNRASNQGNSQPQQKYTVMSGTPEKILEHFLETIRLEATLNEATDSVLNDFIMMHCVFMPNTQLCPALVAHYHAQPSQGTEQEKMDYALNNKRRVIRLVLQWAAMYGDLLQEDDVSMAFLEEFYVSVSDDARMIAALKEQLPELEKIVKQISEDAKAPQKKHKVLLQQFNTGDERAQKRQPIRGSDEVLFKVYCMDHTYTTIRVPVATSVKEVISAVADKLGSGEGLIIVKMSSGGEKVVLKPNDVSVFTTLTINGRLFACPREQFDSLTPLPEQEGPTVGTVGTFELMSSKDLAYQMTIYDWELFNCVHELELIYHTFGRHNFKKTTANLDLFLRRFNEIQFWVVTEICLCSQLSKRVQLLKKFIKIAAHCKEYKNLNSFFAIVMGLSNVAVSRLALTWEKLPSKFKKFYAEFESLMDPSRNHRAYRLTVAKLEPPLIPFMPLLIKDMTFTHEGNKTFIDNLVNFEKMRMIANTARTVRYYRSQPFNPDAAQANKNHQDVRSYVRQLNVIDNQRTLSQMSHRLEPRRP

activation, inactive:
CCOC(=O)c1c(NC(=O)CSc2nc3ccc(C)cc3[nH]2)sc2c1CC(C)(C)NC2(C)C 0%
Cc1cc(Nc2ccccc2)c2c([N+](=O)[O-])ccc(C)c2n1 22.1%
Cc1cc(C)nc(SCC(=O)c2ccc(F)c(C)c2)n1 2.5%
COC(=O)C1=CN(Cc2cccs2)C=C(C(=O)OC)C1c1cccc(O)c1 9.24%
CCCCn1nnnc1C(c1ccccc1)N1CCN(c2ccc(F)cc2)CC1 (stereo not given) -2.19%
Cc1ccc(S(=O)(=O)Nc2ccccc2C(=O)Nc2nc(-c3ccc(F)cc3)cs2)cc1 -2.87%
Cc1cc(NC(=O)COC(=O)C(C)Oc2ccc(Cl)cc2Cl)no1 (stereo not given) 5.21%
Cc1ccc(CC#N)c(-c2c(CC#N)ccc(C)c2C)c1C 0%
CCC(=O)NC(c1cccs1)c1cc([N+](=O)[O-])c2cccnc2c1O (stereo not given) 18.4%
COC(=O)c1c(-c2ccc(OC)cc2)sc2ccc(OC)cc12 8.74%
CC1=CC(C)(C)N(C(=O)c2ccc(F)cc2)c2cc3c(cc21)OCO3 3.2%
COc1ccc(OC)c(C(=O)c2ccc(Cl)cc2)c1 8.77% [at 17.1 µM, percent relative to cAMP agonist control]
Cc1ccc2oc(C(=O)N3CCCCCC3)c(C)c2c1 1.51%
CCCCN(C(=O)c1ccc2c(c1)OCO2)c1ccccc1 0%
CCOC(=O)C1Nc2c(F)cc(C)cc2C2c3ccccc3CC12 (stereo not given) 16.3%
O=C1/C(=C\c2cc([N+](=O)[O-])ccc2O)SC(=S)N1Cc1ccc(Cl)cc1 -15.1%
O=[N+]([O-])c1ccccc1O[C@@H]1O[C@H](CO)[C@H](O)[C@H](O)[C@H]1O -3.49%
COc1ccc2c(=O)c(OC)c(-c3ccccc3)oc2c1 5.14%
Cc1nc2sc(C(c3cccs3)N3CCN(C(=O)c4ccco4)CC3)c(O)n2n1 (stereo not given) 3.52%
COc1cc(/C=C2\C(=N)N3N=C(S(C)(=O)=O)SC3=NC2=O)cc(OC)c1OCCOc1ccccc1C -22.4%
Cc1oc2cc([N+](=O)[O-])c(O)c([N+](=O)[O-])c2c1C(=O)c1ccc(Br)cc1 10.4%
Cc1c(Cl)cccc1NC(=O)Nc1cccnc1 7.5%
COc1cc2c(cc1OC)C1C(=O)c3ccc4c(c3OC1CO2)C=CC(C)(C)O4 (stereo not given) 12.4%
O=C1/C(=C\c2ccc(Br)cc2)SC(=S)N1NS(=O)(=O)c1ccccc1 10.7% [at 17.1 µM, percent relative to cAMP agonist control]
COc1ccc(NC(=O)COC(=O)c2ccc(S(=O)(=O)N(C)c3ccccc3OC)cc2)cc1OC 3.7%
N#Cc1c(C(F)(F)F)cc(-c2ccccc2)nc1SCc1nc(N)nc(N2CCOCC2)n1 14.1%
Cc1ccc(-c2noc(CSc3nnnn3C3CCCCC3)n2)cc1 11.1%
COc1ccc(NC(=O)c2cc(-c3ccco3)nc3ccccc23)cc1S(=O)(=O)N1CCOCC1 -4.79%
CCSc1nc(C)cc(C)c1S(=O)(=O)c1ccccc1C 3.71% [at 17.1 µM, percent relative to cAMP agonist control]
COc1ccc(C(C#N)N2CCC(c3ccccc3)=N2)cc1OC (stereo not given) 10%
O=C(COc1ccccc1Cl)Nc1ccc(C(=O)c2ccc(C(=O)O)cc2)cc1 -6.52%
COc1ccc(-c2csc(NC(=O)c3ccccc3NS(=O)(=O)c3ccc(F)c(F)c3)n2)cc1 -1.62% [at 17.1 µM, percent relative to cAMP agonist control]
CC1(C)C(OC(=O)CCC(=O)O)CC[C@]2(C)C1CC[C@@]1(C)C2C(=O)C=C2[C@@H]3C[C@@](C)(C(=O)O)CC[C@]3(C)CCC21C (stereo not given in full) 2.61%
COC(=O)[C@@]1(C)CCC[C@@]2(C)c3ccc(O)c(C(C)C)c3CCC21 (stereo not given in full) 12.8%
O=C(Nc1sc2c(c1C(=O)O)CCC2)c1ccccc1F 0.131%
O=C(O)c1ccc(/C=N/Nc2cccc(C(F)(F)F)c2)cc1 -6.76%
NC1=C(Cl)C(=O)c2ccc(S(N)(=O)=O)cc2C1=O -0.348%

Potency, active:
CCn1c(O)c(/C=N/NC(=O)c2ccncc2)c(=O)n(CC)c1=S 25.1 µM
Cc1ccc2oc(=O)c(/C=C(\O)c3ccco3)nc2c1 100 µM
CCN(CC)c1ccc2cc(-c3nnc(-c4cccc(Cl)c4)o3)c(=O)oc2c1 35.5 µM
